Sfp inh: inhibitors of Bacillus subtilis Sfp phosphopantetheinyl transferase | Biochemical Sfp PPTase activity, qHTS | Potency, µM, without a hit: largest response in the series, negative = inhibition, hits mostly inhibitors | hit rate 3.5% among 310,000;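 also: the enzyme is Sfp with the accession as filed and its product quenches rhodamine fluorescence; potency is read from the fitted curve at half-maximal effect; 0% = enzyme reaction without inhibitor and -100% = no enzyme wells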
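Compounds were incubated with enzyme (final 15 nM) for 15 min at room temperature before substrate addition started the reaction. Fluorescence at 525 nm excitation, 598 nm emission was recorded immediately and after 30 minutes.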
Tau fibril ThT: tau fibrillization inhibition (ThT binding) | Potency, µM (titrated, usually from 57.4 µM), for the others: at the top dose activity, negative = inhibition, actives largely listed as inhibitors | recombinant tau K18 P301L, heparin-induced fibrillization, ThT fluorescence | P10636 | hit rate 2.1% among 270,000 | AID 1460; also: potency is read from the fitted curve at half-maximal effect; nearly all actives have a fitted effect of over 55% in size
Target sequence (P10636 561-689 P618L limits assumed): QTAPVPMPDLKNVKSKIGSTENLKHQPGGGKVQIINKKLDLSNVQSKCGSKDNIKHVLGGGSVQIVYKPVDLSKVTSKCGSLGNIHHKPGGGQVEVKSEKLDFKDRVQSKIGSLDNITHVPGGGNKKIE
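In this qHTS, human K18 P301L tau is incubated with compound and heparin for 6 hr at 37 C, and Thioflavin T fluorescence then reports fibril load.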
Coupling enz: inhibits coupling enzyme system, counter-screen for aldolase hits; coupling enzyme system counterscreen, AmpLite Red fluorescence; activity change, negative = inhibition, % at 58.2 µM, hits read low; hit rate 0.67% among 290,000; AID 2472; in the data active = activity change below about -30%
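Compounds tested against the coupling enzymes alone at 57.5 uM final; readout was AmpLite Red fluorescence (525/598 nm) after 20 min at RT.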
Tau fibril FP: tau fibrillization inhibition (FP); hit rate 0.39% among 280,000; Potency, µM (titrated, usually from 57.7 µM), inactives show at the top dose activity, negative = inhibition, most hits filed as inhibitors; K18 P301L tau heparin fibrillization, Alexa594 FP, 6 h; AID 1468; P10636; also: potency is read from the fitted curve at half-maximal effect; nearly all actives have a fitted effect of over 55% in size
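Quantitative HTS format: compounds meet 15 uM recombinant K18 P301L tau and Alexa 594-tau tracer in 100 mM sodium acetate pH 7; 20 uM heparin triggers fibrillization at 37 C over 6 hr; FP gives the signal.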
Tau fluor cs: counter-screen for tau fibril formation inhibitors. tau K18 P301L Alexa594 fluorescence, heparin fibrillization. Potency, µM (top dose mostly 57.7 µM), without a hit: at the top dose activity change, negative = decrease. hit rate 0.93% among 280,000; also: potency is read from the fitted curve at half-maximal effect; nearly all actives have a fitted effect of over 55% in size
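Human tau K18 P301L (15 uM unlabeled, 0.24 uM Alexa 594-labeled) in 100 mM sodium acetate pH 7 with 20 uM heparin, 6 hr at 37 C. ThT 30 uM added, 1 hr ambient; Alexa 594 FP and total fluorescence read at 555/632 nm.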
* = called active by the depositor; ? = inconclusive; · = no result shown; ! = a repeat was not active; [ ] = remark or other dose. Sampled rows, rich in hits. Any-hit rate of the full collection: about 5.2%. Unless noted, calls follow the shape of the dose curve; as a rule, active = well fitted curve in the direction sought with a large enough effect; inconclusive = small, poorly fitted or top-dose-only effect, or another doubt; inactive = no such curve, though single readings can be large; an effect the other way counts as inactive or inconclusive. Unless noted, % is scaled to controls: 0 for no effect and ±100 for the full control effect.

SMILES	Sfp inh	Tau fibril ThT	Coupling enz	Tau fibril FP	Tau fluor cs
Cn1ccc(C(=O)Nc2sc3c(c2C(N)=O)CCCCC3)n1	32µM*	·	·	·	·
COC(=O)C(CC(=O)c1ccc(Br)cc1)n1nc(C)cc1C (stereo not given)	50µM*	·	-1	·	·
CC(C)CCN=Cc1c(O)n(-c2ccccc2)c(=O)c2ccccc12	56µM*	-15%	-8	-1%	-18%
Cc1nn(C(C)(C)C)c(NC(=O)c2ccccc2)c1C#N	8%	·	-1	·	·
Cc1ccc(S(=O)(=O)CCC(=O)c2cccc([N+](=O)[O-])c2)cc1	22µM*	·	0	·	·
COCCOC(=O)c1c(C)n(C)c2ccc(OC(=O)c3c(OC)cccc3OC)cc12	28µM*	·	-2	·	·
Cc1oc2ncn(C)c(=O)c2c1C(=O)NCc1ccccc1	·	-4%	·	-10%	-6%
CCc1ccccc1N(C)C(=O)Nc1cn(CC(C)C)c(=O)c2ccccc12	·	-3%	·	-7%	-8%
CC(NC(=O)c1ccc2ccccc2n1)c1ccc(Br)cc1 (stereo not given)	-24%	·	0	·	·
CCCOC(=O)c1ccc(NC(=O)C2C3C=CC(O3)C2C(=O)O)cc1 (stereo not given)	79µM*	-11%	15	1%	7%
COc1cccc(-c2noc(-c3cc(C(C)C)[nH]n3)n2)c1OC	·	-8%	·	2%	-11%
O=C(CN1CCCc2ccccc21)N/N=C/c1ccccc1	16%	?	0	11%	?
CCOc1ccccc1N(C)C(=O)c1c2c(nc3ccccc13)C(=O)N(C1CCCCC1)C2	·	-10%	·	6%	-2%
NC(=O)CC(NC(=O)c1ccccc1)c1ccc(NCc2ccc(F)c(F)c2)c([N+](=O)[O-])c1 (stereo not given)	12%	·	0	·	·
Cc1nn2c(nc1=O)NNC2(C)C(C)(C)C (stereo not given)	35µM*	-19%	0	-7%	-15%
Nc1nc(N)c(C=Nc2ccc(Br)cc2)c(Nc2ccc(Br)cc2)n1	10%	28µM*	1	?	10µM*[quencher]
O=C(O)c1ccc(Nc2nc3ccccc3c3nncn23)cc1	·	-4%	·	-4%	-2%
CCCCC1=CC2=C(c3ccco3)C(=O)C(C)(OC(=O)c3ccc(OC)cc3)C(=O)C2=CN1Cc1ccc(OC)cc1 (stereo not given)	71µM*!	14µM*!	0	?	0%[11.6 µM]
O=[N+]([O-])c1ccc(NNC(=S)Nc2ccc(F)cc2)cc1	2.5µM*	13µM*	0	2%	?
Cc1ccc(-n2nc(C)c3c2OC(N)=C(C#N)C3c2ccc(C)o2)cc1 (stereo not given)	?	5µM*	-17	?	?
CCN1C/C(=C/c2sccc2C)c2nc3ccccc3c(C(=O)O)c2C1	-5%	?	1	11%	-4%
CC[C@H](C)[C@H](NC(=O)[C@H](Cc1ccc(O)cc1)NC(=O)[C@H](CCCNC(=N)N)NC(=O)[C@H](CCCNC(=N)N)NC(=O)[C@H](CC(C)C)NC(=O)[C@H](CCC(N)=O)NC(=O)[C@@H](NC(=O)[C@H](CCC(=O)O)NC(=O)[C@H](Cc1ccc(O)cc1)NC(=O)[C@H](CCC(N)=O)NC(=O)[C@H](C)NC(=O)[C@H](CCCNC(=N)N)NC(=O)[C@H](CCC(N)=O)NC(=O)[C@H](CCC(=O)O)NC(=O)[C@H](Cc1cnc[nH]1)NC(=O)[C@@H](NC(=O)[C@H](C)NC(=O)[C@H](Cc1ccc(O)cc1)NC(=O)[C@H](CC(=O)O)NC(=O)CNC(=O)[C@@H]1CCCN1C(=O)[C@H](Cc1ccc(O)cc1)NC(=O)[C@H](CCSC)NC(=O)[C@@H]1CCCN1C(=O)[C@H](CCC(=O)O)NC(=O)[C@H](CC(C)C)NC(=O)[C@@H]1CCCN1C(=O)[C@H](C)N)[C@@H](C)O)[C@@H](C)O)C(=O)N[C@@H](CC(N)=O)C(=O)N[C@H](C(=O)N[C@@H](CC(C)C)C(=O)N[C@H](C(=O)N[C@@H](CCCNC(=N)N)C(=O)N1CCC[C@H]1C(=O)N[C@@H](CCCNC(=N)N)C(=O)N[C@@H](Cc1ccc(O)cc1)C(N)=O)[C@@H](C)O)[C@@H](C)O	9%	·	-1	·	·
O=C(CNCCc1ccc(F)cc1)Nc1cc(F)ccc1F	63µM*	·	0	·	·
O=c1c(C(c2ccc(Br)cc2)c2c(O)nc3n(c2=O)CCCS3)c(O)nc2n1CCCS2	?	?	5	?	-29%
COc1ccc(N2C3=C(CC4=C2CC(C)(C)CC4=O)C(=O)CC(C)(C)C3)cc1	18µM*	20µM*	-48*	?	-22%
SMILES	Sfp inh	Tau fibril ThT	Coupling enz	Tau fibril FP	Tau fluor cs
N#Cc1c(-c2ccccc2)cc(-c2ccccc2)nc1SCC(O)CS(=O)(=O)Cc1ccc(Cl)cc1 (stereo not given)	·	14µM*	·	14µM*	?
Cc1ccc(CNC(=O)CN2CCC(C(N)=O)CC2)cc1	11%	8%	-2	4%	7%
CC(/C=C/c1ccc(Cl)o1)=C\C(=O)O	32µM*	?	3	?	-14%
CCCCC(=O)Nc1sc2c(c1C(=O)OCC)CCC(C=O)=C2Cl	?	25µM*	0	-9%	-22%
COc1ccc(CCNC(=O)CN(c2ccccc2)S(=O)(=O)N(C)C)cc1OC	·	-2%	·	11%	4%
COc1cc(Br)cc(CNc2ccc(F)c([N+](=O)[O-])c2)c1O	25µM*	16µM*	-10	-1%	25µM*[quencher]
CCCC(C)C(=O)Nc1nc(C)c(-c2csc(Nc3cc(OC)ccc3OC)n2)s1 (stereo not given)	16%	?	0	?	8.9µM*[quencher]
CCOc1cc(C(c2c(C)[nH][nH]c2=O)c2c(C)[nH][nH]c2=O)ccc1OCc1ccc([N+](=O)[O-])cc1	3%	11µM*	-14	-5%	?
CC(C)CNC(=O)CCc1c[nH]c2ccccc12	0%	?	-5	?	-2%
O=c1cc(O)n(C2CCCCCC2)c(=O)[nH]1	-12%	·	7	·	·
S=c1nccc(-c2ccc(Cl)cc2)[nH]1	-11%	?	-2	?	-23%
O=C(NC(=S)N1CCN(C(c2ccccc2)c2ccccc2)CC1)c1ccc(S(=O)(=O)N2CCOCC2)cc1	20%	-2%	0	4%	-12%
Cc1ccc(CNC(=O)c2c[nH]n3c(=O)c(Cc4ccc(F)cc4Cl)c(C)nc23)cc1	·	28µM*	·	-5%	?
O=C(N/C(=C/c1ccco1)C(=O)N1CCc2ccccc21)c1ccco1	40µM*	?	-5	?	-16%
C=CCN1C(c2ccccc2)=CS/C1=C(\C#N)c1nnc2n1CCCCC2	63µM*	-2%	-1	8%	5%
CC(=O)Nc1cccc(C(=O)OC(C(=O)c2ccc(C)c(C)c2)c2ccccc2)c1 (stereo not given)	17%	5%	4	16µM*	?
CN(C)S(=O)(=O)c1cccc(NC(=O)COC(=O)c2cc(-c3cccc(Br)c3)nc3ccccc23)c1	6%	9%	1	13µM*	?
CCc1ccc(/C=C/C(=O)c2cc(Br)ccc(=O)c2O)cc1	14µM*	16µM*	0	?	?
